High-throughput results from PubChem.
FMDV antiviral: High Throughput Screening for Foot and Mouth Disease Virus Antivirals; FMDV antiviral cell-based qHTS; Potency, µM (series often up to 57.9 µM), actives largely listed as inhibitors; 1.2% of 410,000 active; AID 1159524, 2015; calls by dose curve; tested in HEK293T cells; note: read-out not given here; nearly all actives have a fitted effect of over 45% in size
Lassa entry inh: qHTS for Inhibitors of binding or entry into cells for Lassa Virus. AID 540256, 2011. Potency, µM (highest dose often 37.9 µM), actives largely listed as inhibitors. Lassa virus pseudotype entry inhibition, cell reporter. 1.2% of 300,000 active; calls by dose curve; tested in HEK293 cells; note: nearly all actives have a fitted effect of over 50% in size
HCMV inh: qHTS Assay for inhibitors of the human cytomegalovirus (HCMV) | 4.5% of 410,000 active | activity change, negative = inhibition, % at 57.5 µM | AID 1259415, 2018 | HFF cells, HCMV-luciferase reporter, 72 h; active compounds read low; in the data active = activity change below about -60%; inconclusive = no clear call, values can overlap the other calls; inactive = above about -39%
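Screen run at 2 compound doses on HFFs infected with reporter HCMV, MOI 1 PFU/cell. Luciferase activity from cell lysates at 72 h post infection gave inhibition relative to buffer-only and Salinomycin wells.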
MARV entry inh: qHTS for inhibitors of binding or entry into cells for Marburg Virus; 1.8% of 300,000 active; Marburg virus pseudotyped entry inhibition, cell reporter; Potency, µM (doses to about 37.8 µM), most hits filed as inhibitors; AID 540276, 2011; calls by dose curve; tested in HEK293 cells
Hits are given with their value. Only some compounds are listed: those with a hit (about 6.2% of all), similar ones and a draw of the others.

CCCCn1c(N)c(N(CC(C)C)C(=O)C2CC(=O)N(c3ccc4c(c3)OCCO4)C2)c(=O)[nH]c1=O (configuration not stated) was read as FMDV antiviral inactive, Lassa entry inh inactive, HCMV inh inactive and MARV entry inh inconclusive.
Cc1ccccc1CN1C[C@@H]2C[C@@H](c3cnc(N4CCOCC4)s3)N3CCC[C@@]23C1=O was read as FMDV antiviral inactive and HCMV inh -76.
`COC(=O)[C@@H]1CCCN1C(=O)c1c(OC)cc(=O)n2c1CCN(Cc1c(C)[nH]c3ccccc13)CC2` gave FMDV antiviral inactive.
COc1ccccc1N=c1scc(-c2ccc(S(=O)(=O)N3CCCC3)cc2)n1C was read as FMDV antiviral 2.8µM, Lassa entry inh inconclusive and HCMV inh -97.
`CCc1ccc(S(=O)(=O)c2nnn3c2nc(Nc2ccc(NC(C)=O)cc2)c2sccc23)cc1` gave FMDV antiviral inactive, Lassa entry inh inconclusive and HCMV inh inactive.
`O=[N+]([O-])c1ccc(Nc2c3ccccc3nc3ccccc23)cc1` gave FMDV antiviral inactive, Lassa entry inh inactive, HCMV inh -90 and MARV entry inh inconclusive.
CCN(CC)C(=O)c1ccc(NC(=O)c2cccc(S(=O)(=O)N3CCN(Cc4ccccc4)CC3)c2)cc1 was read as FMDV antiviral inconclusive, Lassa entry inh inactive, HCMV inh -77.9 and MARV entry inh inconclusive.
`CCOC(=O)c1ccc(N2C(=O)c3[nH]nc(-c4ccc(C)cc4)c3C2c2cccc(F)c2)cc1` (configuration not stated) gave FMDV antiviral inconclusive, Lassa entry inh inconclusive, HCMV inh -99 and MARV entry inh inconclusive.
For COC(=O)[C@@H]1CCCN1Cc1ccc2c(c1)CN(Cc1nccs1)CCO2 the results were FMDV antiviral inactive.
c1ccc(-c2noc(-c3ccccc3-c3ccccc3)n2)cc1 was read as FMDV antiviral inactive, Lassa entry inh inactive, HCMV inh inactive and MARV entry inh inactive.
Screening OC[C@@H]1CN(Cc2ccc(-c3ccccc3)cc2)C[C@H](n2cnc3c(NC4CCC4)ncnc32)O1 returned FMDV antiviral 17.8µM and HCMV inh -87.7.
For NC(C(=O)O)c1cc(O)cc(O)c1 (configuration not stated) the results were FMDV antiviral inactive.
O=C(CS(=O)(=O)c1cccc2nsnc12)N1CCN(c2cccc(C(F)(F)F)c2)CC1 was read as FMDV antiviral inactive, Lassa entry inh inactive and HCMV inh inactive.
Screening CCOC(=O)c1sc(SC)c2c1CCC/C2=N/OC returned FMDV antiviral inactive, Lassa entry inh inactive, HCMV inh inactive and MARV entry inh inactive.
O=C(c1cc(-c2ccc(Cl)cc2Cl)on1)N1CCCC1 was read as FMDV antiviral inactive, Lassa entry inh 3.5µM, HCMV inh inactive and MARV entry inh inconclusive.
Screening O=C(C1CCN(c2ncnc3c2nc2n3CCCCC2)CC1)N1CCN(c2ccc(F)cc2)CC1 returned FMDV antiviral 31.6µM, Lassa entry inh inactive and HCMV inh inactive.
COc1ccc(C(C(=O)NC(C)(C)C)n2c(COc3ccc(C)cc3)nc3ccccc32)cc1 (configuration not stated) was read as FMDV antiviral inactive and HCMV inh inactive.
Screening CCNC(=S)NNC(=O)c1ccc(S(=O)(=O)NCc2ccco2)cc1 returned FMDV antiviral inactive, Lassa entry inh inactive, HCMV inh -100 and MARV entry inh inconclusive.
Screening CCOC1=C2[C@@H](CN(S(=O)(=O)c3ccccc3C)[C@H]2c2ccc(Cl)cc2)[C@H]2C(=O)N(c3ccccc3)C(=O)[C@H]2C1 returned FMDV antiviral inactive and HCMV inh inactive.
`CCOc1ccc(CSCCNC(=S)Nc2ccc(OC)cc2)cc1` gave FMDV antiviral inactive and HCMV inh -81.
`Cc1cc(-n2c(C)cc(C(=O)COc3ccc4ccc(=O)oc4c3)c2C)no1` gave FMDV antiviral inactive, Lassa entry inh inactive, HCMV inh inconclusive and MARV entry inh inconclusive.
`O=C1O/C(=C/Br)CCC1c1cccc2ccccc12` (configuration not stated) gave Lassa entry inh 21µM and MARV entry inh 10µM.
Screening O=C(Nc1nc2ccc(Cl)cc2s1)c1ccc(N2CCCCC2)c([N+](=O)[O-])c1 returned FMDV antiviral inconclusive, Lassa entry inh inconclusive, HCMV inh -66.7 and MARV entry inh inconclusive.
Screening Cc1ccc(C)c(N2CCN(C3CCCC(C)C3)CC2)c1 (configuration not stated) returned FMDV antiviral inconclusive, Lassa entry inh inconclusive, HCMV inh inactive and MARV entry inh 5µM.
`CCCn1c(SCCN2CCOCC2)nc2c1c(=O)n(C)c(=O)n2C` gave FMDV antiviral inactive and HCMV inh inactive.
